Test results from PubChem BioAssay (EPA / NIEHS).
Active and inactive are the calls of the source. How the source made its calls: active means hit-call score of the fitted dose curve at least 0.9, where 1 is the maximum; inactive means score below 0.9.

assay: ATG_GATA_CIS: Attagene CIS-FACTORIAL HepG2 Assay for human GATA Binding Protein (AID 2282944); conditions: HepG2 GATA cis-element reporter, Attagene multiplex mRNA; actives raise or lower the signal
Procedure: ATG_CIS is a cell-based, multiplexed-readout assay that uses HepG2, a human liver cell line, with measurements taken at 24 hours after chemical dosing in a 24-well plate.ATG_GATA_CIS is one of 52 assay component(s) measured or calculated from the ATG_CIS assay. It is designed to make measurements of mRNA induction, a form of inducible reporter, as detected with fluorescence intensity signals by Reverse transcription polymerase chain reaction (RT-PCR) and Capillary electrophoresis technology.Data from the assay component ATG_GATA_CIS was analyzed into 1 assay endpoint. This assay endpoint, ATG_GATA_CIS, was analyzed with bidirectional fitting relative to DMSO as the negative control and baseline of activity. Using a type of inducible reporter, measures of mRNA for gain or loss-of-signal activity can be used to understand the reporter gene at the transcription factor-level as they relate to the gene GATA1. Furthermore, this assay endpoint can be referred to as a primary readout, because this assay has produced multiple assay endpoints where this one serves a reporter gene function. To generalize the intended target to other relatable targets, this assay endpoint is annotated to the dna binding intended target family, where the subfamily is GATA proteins.
Human liver HepG2 cells are transiently transfected with multiple reporter transcription units (MRTUs) in 6-well plates using FuGene 6 reagent (Roche; 3 ml FuGene/1 mg DNA). The MRTU constructs are regulated by a cis-regulating element (promoter). […] A major difference between the CIS and TRANS system is that in CIS activities of endogenous TFs are measured, whereas the TRANS assay evaluates changes in activities of exogenous, chimeric NR-Gal4 proteins. […] At the end of 24 hour incubation, total RNA was isolated using TriZol reagent (Invitrogen). The isolated RNA is then reverse-transcribed using oligo(dT) primer and Mo-MLV reverse transcriptase (Invitrogen) with DNAse I (Ambion) treatment for 30 min. The one-tenth of the produced cDNA was amplified by PCR using Taq DNA polymerase (Invitrogen) and two reporter sequence-specific primers. The PCR products were fluorescently labeled by primer extension with 6-arboxyfluorescein (6-FAM) 5'-labeled reporter sequence-specific primer (2 min at 95 C, 20 s at 68 C and 10 min at 72 C) and these products were digested with 5U of HpaI (New England Biolabs) for 2h at 37 C. The fragments were purified using Qiaquick PCR columns (Qiagen), analyzed on an ABI 3130xL genetic analyzer (Applied Biosystems) with peak positions identified by using a set of X-rhodamine (ROX)-labeled MapMarker1000 molecular weight standards (BioVentures). The raw capillary electrophoresis data was processed using Attagraph software (Attagene).

outcome, inactive:
O=C1CCCCCCCCCCCCCCCO1
O=S(=O)(O)c1cc(S(=O)(=O)O)c2ccc3c(S(=O)(=O)O)cc(S(=O)(=O)O)c4ccc1c2c43
O=C1CC2CC1C1CCCC21 (stereo not given)
O=P(O)(O)Oc1ccccc1
O=C(C=Cc1ccccc1)OCc1ccccc1
CC1(C)O[C@@H]2C[C@H]3[C@@H]4C[C@H](F)C5=CC(=O)C=C[C@]5(C)[C@@]4(F)[C@@H](O)C[C@]3(C)[C@]2(C(=O)CO)O1
COCc1c(C(C)C)nc(C(C)C)c(/C=C/[C@@H](O)C[C@@H](O)CC(=O)O)c1-c1ccc(F)cc1
O=C(OCC1CCC2OC2C1)C1CCC2OC2C1 (stereo not given)
NC(=O)N=NC(N)=O
CCCCC(CC)COC(=O)c1ccccc1 (stereo not given)
CC(C)=CC1CC(C)CCO1 (stereo not given)
C=CC(=O)OCCOC(=O)C=C
COCCOCCOCCOCCOC
CC1=Nc2ccc3ccccc3c2C1(C)C
C=CCOCC(O)CCl (stereo not given)
O=C1CCCC(=O)O1
O=c1cc[nH]c(=S)[nH]1
CCOc1ccc(N)c([N+](=O)[O-])c1
CCC(=O)Oc1ccc(/C(CC)=C(\CC)c2ccc(OC(=O)CC)cc2)cc1
CCN(CCC#N)c1ccc(N=Nc2c(Cl)cc([N+](=O)[O-])cc2Cl)cc1
CC(C)COC(=O)C=Cc1ccccc1
C=C(C)C(=O)OCCOc1ccccc1
Nc1ccc(N=Nc2ccccc2)c(N)n1
O=c1[nH]c(=O)c2[nH]c(=O)[nH]c2[nH]1
CC/C=C\CCOC(=O)CCCCC
CCCCCCC(O)CO (stereo not given)
O=C1Nc2ccccc2C1(c1ccc(O)cc1)c1ccc(O)cc1
CC[C@H]1OC(=O)[C@H](C)[C@@H](O[C@H]2C[C@@](C)(OC)[C@@H](O)[C@H](C)O2)[C@H](C)[C@@H](O[C@@H]2O[C@H](C)C[C@H](N(C)C)[C@H]2O)[C@](C)(O)C[C@@H](C)C(=NOCOCCOC)[C@H](C)[C@@H](O)[C@]1(C)O
NC(=O)C1CO1 (stereo not given)
ON(Cc1ccccc1)Cc1ccccc1
CC(=O)Nc1nnc(S(N)(=O)=O)s1
CCCCCCCCCCC=CC#N
O=C(O)c1cc(Cl)cc([N+](=O)[O-])c1Cl
CCCCCCCCCCCCCCCCCC#N
CCCCCCCCC(=O)OCC
COC(=O)c1ccc2cc(C(=O)OC)ccc2c1
CC(CC=O)c1ccccc1 (stereo not given)
CCN(CC)c1ccc(C(=O)c2ccccc2C(=O)O)c(O)c1
Cc1ccc(C2OC[C@@H]3OC(c4ccc(C)cc4)O[C@H]([C@H](O)CO)[C@@H]3O2)cc1 (stereo not given in full)
O=C(c1ccc(O)cc1)c1ccc(O)cc1O
